Measurements: PubChem BioAssay (NCI)
Compounds without any hit were thinned out: in the full panel of roughly 83,000, 20% have a hit.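 Percent growth is the endpoint: 0 to 100 indicates growth inhibition (40 means 60% inhibition), 0 means no net growth, and negative values indicate cell death.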 Values without a mark were called inactive. Activity calls are given as the source filed them. Rule for the calls: active = growth percent below 10; inactive = the rest.

Assays:
Assay in all cases: NCI-60 one-dose screen, 48 h (100 = growth as untreated, 0 = no growth, -100 = all killed)
Settings in all cases: 10 µM unless noted
[1] = tested on: NCI-H23 lung
[2] = tested on: NCI-H226 lung
[3] = tested on: NCI-H322M lung
[4] = tested on: HOP-62 NSCLC
[5] = tested on: NCI-H460 lung
[6] = tested on: NCI-H522 lung
[7] = tested on: A549/ATCC NSCLC
[8] = tested on: 786-0 renal
[9] = tested on: COLO 205 colon
[10] = tested on: DU-145 prostate
[11] = tested on: K-562 leukemia
[12] = tested on: MALME-3M melanoma
[13] = tested on: MDA-MB-231 breast
[14] = tested on: RXF 393 renal
[15] = tested on: SF-268 CNS
[16] = tested on: SF-295 CNS
[17] = tested on: SF-539 CNS
[18] = tested on: UACC-257 melanoma
[19] = tested on: M14 melanoma

Compound | growth [1] | growth [2] | growth [3] [%] | growth [4] [%] | growth [5] | growth [6] | growth [7] | growth [8] | growth [9] | growth [10] [%] | growth [11] | growth [12] | growth [13] [%] | growth [14] | growth [15] [%] | growth [16] | growth [17] | growth [18] | growth [19]
Cc1cc(-c2ccc(Cl)cc2)n(Cc2nnc(SCC(=O)Nc3ccc(S(N)(=O)=O)cc3)n2C2CCCCC2)n1 | 99.4% | 93.5% | 97.2 | 114 | 105% | 99.8% | 98.4% | 108% | 116% | 117 | 104% | 87% | 106 | 110% | 113 | 98% | 103% | 101% | 99.8%
CCC(NC(c1cc2cccc3ccc4cccc1c4c32)c1nnnn1C(C)(C)C)C1CCCCC1 (centres undefined) | 46.6% | 75% | 79.3 | 69.7 | 31.2% | 60.1% | 69.7% | 67.3% | 78.6% | 69.7 | 35.2% | 83.5% | 55.9 | 69.8% | 74.6 | 63.5% | 63.2% | 38.6% | 80.5%
Cc1ccc(N2C(=O)/C(=C/C=C/c3ccco3)SC2=S)cc1 | 98.9% | 102% | 96.4 | 95.9 | 88.9% | 81.8% | 86.3% | 104% | 94.3% | 100 | 61.2% | 91.4% | 94.9 | 74.6% | 105 | 99.1% | 101% | 88.3% | 103%
Cc1cccc2c3c(sc12)C(c1ccc(Cl)cc1)c1c(nc(CC(=O)Nc2ccccc2)[nH]c1=O)O3 (centres undefined) | 55.1% | 65.4% | 76.5 | 59.8 | 42.1% | 26.9% | 62.6% | 75.9% | 101% | 93 | 20.9% | 51.3% | 77 | 39.9% | 66.7 | 29.1% | 40% | 79.8% | 61.7%
Cc1cc(C)c2sc(=O)n(Cc3nnc(SCCC(=O)O)o3)c2n1 | 101% | 94.5% | 98 | 98.2 | 105% | 100% | 104% | 104% | 124% | 108 | 94.2% | 99.2% | 97.5 | 89.2% | 99.2 | 101% | 98.8% | 101% | 104%
O=S(=O)(Nc1ccc2c(c1)OCO2)c1ccc(-c2cnc(C3CC3)o2)cc1 | 42% | 55.9% | 64.5 | 43.3 | 23.5% | 34.4% | 43.8% | 46.2% | 35.3% | 44.6 | 12.3% | 46.2% | 46.2 | 34.9% | 53.6 | 9.2% (active) | 33% | 55% | 22.8%
CC1(COc2ccc3ncc(C#Cc4cncc(C(=O)Nc5cccc(C(F)(F)F)c5)c4)n3n2)COC1 | 60.9% | 25% | 95.9 | 63.7 | 85.4% | 75.5% | 88.3% | 97.9% | 80.7% | 91.1 | 47.8% | 71.1% | 44.5 | -4.67% (active) | 76.1 | 79.6% | 60.1% | 98.1% | 78%
Nc1nc(-c2cccc([N+](=O)[O-])c2)c(N=Nc2ccc([N+](=O)[O-])cc2Cl)s1 | 0.802% (active) | -2.56% (active) | 13.8 | 21.9 | 1.77% (active) | -3.73% (active) | 15.2% | 3.66% (active) | -61.6% (active) | 19.6 | 10.7% | -3.18% (active) | 12.2 | -31.1% (active) | 20.5 | -18.4% (active) | 16.9% | -8.89% (active) | 4.9% (active)
COc1cccc2cc(-c3cc4ccccc4[nH]3)/c(=N\NC(=O)c3ccc(Cl)cc3)oc12 | 44.6% | 44% | 41.5 | 31.3 | 18.4% | 18.7% | 39.8% | 48.5% | 62.1% | 48.3 | 22.1% | 61.7% | 41.3 | 45.9% | 32.9 | 43.2% | 33.1% | 17.4% | 31.9%
CCNC(=O)N1CCc2cc(OC)c(OCCc3ccc(OC)cc3)cc2C1c1ccc(Cl)cc1C (centres undefined) | 25.1% | 32.4% | 46.6 | 27.7 | 1.35% (active) | -16.2% (active) | 9.93% (active) | 9.78% (active) | 13.9% | 16.2 | 12.3% | 60.4% | 12.4 | -4.98% (active) | 27.1 | 13.3% | 5.79% (active) | 44.7% | 17.5%
CCOC(=O)c1c(Nc2ccccc2)nn2c(-c3ccc(OC)cc3)ccnc12 | 86% | 93.5% | 87.1 | 95.3 | 93.5% | 88.1% | 88.7% | 64.5% | 99.9% | 90.8 | 45.3% | 87.6% | 79.4 | -2.68% (active) | 101 | 89.5% | 83.8% | 110% | 96%
CN1CCN(c2nc(-c3csc(-c4ccccc4)n3)cc3ccccc23)CC1 | 66.7% | 97.7% | 72.9 | 70.2 | -26.1% (active) | 37.1% | 53.8% | 46.4% | -84.4% (active) | 30.8 | -35.1% (active) | 49% | 38.4 | -4.62% (active) | 53 | 74.7% | 57.5% | 46.6% | -70.8% (active)
COc1cc2oc(-c3cccc(N)c3)cc(=O)c2c(OC)c1OC | 110% | 99.9% | 102 | 115 | 106% | 97.4% | 101% | 94.1% | 126% | 108 | 107% | 101% | 100 | 117% | 104 | 93.4% | 99.6% | 119% | 111%
O=C1CCCC2=C1C(c1c[nH]c3ccc(Br)cc13)Cc1cc(Br)ccc1N2 (centres undefined) | 45.8% | 68.8% | 54.2 | 41.2 | 17.3% | 12.8% | 43.7% | 41.2% | 42.5% | 57.6 | 19.8% | 49.3% | 40 | 50.1% | 51.8 | -9.43% (active) | 28.6% | 80% | 13.1%
O=C(Nc1nc2ccc([N+](=O)[O-])cc2s1)Nc1ccccc1Br | 9.86% (active) | 38.4% | 27.6 | 91.2 | 27.4% | 26.5% | 49.4% | 70% | 55.3% | 46.5 | 20.7% | 14.6% | 72.7 | 62.2% | 38.3 | 38.1% | 39.9% | 30.4% | 54.5%
CC1=N[C@@H]2CN(C(=O)OC(C)(C)C)C[C@@H]2n2c1cc1ccccc1c2=O | 93.7% | 99.5% | 98.6 | 97.9 | 109% | 98.6% | 103% | 102% | 107% | 111 | 97.8% | 107% | 96.1 | 110% | 99.5 | 108% | 99.3% | 108% | 97.7%
